Results from PubChem BioAssay (EPA / NIEHS).
Calls of active or inactive are those of the source. The calls were made as follows: active = hit-call score of the fitted dose curve at least 0.9, where 1 is the maximum; inactive = score below 0.9.

Key:
Conditions in all cases: mRNA level, 48 h; actives raise or lower the signal
[1] = read-out: ABC Transporter (ABCB11), ABCB11 (gene 8647); test: LTEA_HepaRG_ABCB11: Life Technologies and Expression Analysis (LTEA) Assay for ABC Transporter (ABCB11) using HepaRG (AID 2283463)
Outline: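 Using HepaRG cultures held in 0.5% DMSO, chemicals were tested at half-log dilutions from 100 uM for 48 h. Induction or suppression of ABCB11 mRNA, normalized to ACTB, GAPDH and POLR2A, was fitted bidirectionally against vehicle.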

[2] = read-out: ABC Transporter (ABCC2), ABCC2 (gene 1244); test: LTEA_HepaRG_ABCC2: Life Technologies and Expression Analysis (LTEA) Assay for ABC Transporter (ABCC2) using HepaRG (AID 2283464)
Outline: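 HepaRG cells were plated 48 h, switched to serum-free induction medium, then exposed in duplicate for 48 h to 8 concentrations (top 100 uM, half-log steps, 0.5% DMSO). ABCC2 mRNA was measured by qRT-PCR normalized to ACTB/GAPDH/POLR2A; bidirectional fitting versus DMSO.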

[3] = read-out: Broad substrate specificity ATP-binding cassette transporter ABCG2 (Homo sapiens) (UniProt Q9UNQ0); test: LTEA_HepaRG_ABCG2: Life Technologies and Expression Analysis (LTEA) Assay for ABC Transporter (ABCG2) using HepaRG (AID 2283465)
Outline: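 Gene expression of ABCG2 in HepaRG liver cells is quantified by qRT-PCR following 48 h exposure across an eight-point series topping at 100 uM. Values come from bidirectional fitting relative to DMSO vehicle.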

[4] = read-out: ATP-citrate lyase (ACLY), ACLY (gene 47); test: LTEA_HepaRG_ACLY: Life Technologies and Expression Analysis (LTEA) Assay for ATP-citrate lyase (ACLY) using HepaRG (AID 2283466)
Outline: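 ACLY expression changes in human HepaRG liver cells are quantified by qRT-PCR after 48 h exposure to test chemicals (maximum 100 uM, half-log steps). Values are fitted in both directions relative to 0.5% DMSO vehicle.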

[5] = read-out: Peroxisomal acyl-coenzyme A oxidase 1 (ACOX1) gene, ACOX1 (gene 51); test: LTEA_HepaRG_ACOX1: Life Technologies and Expression Analysis (LTEA) Assay for Peroxisomal acyl-coenzyme A oxidase 1 (ACOX1) gene using HepaRG (AID 2283467)
Outline: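 Human HepaRG hepatic cultures, 48 h treatment with test chemicals up to 100 uM. ACOX1 expression read by qRT-PCR relative to 0.5% DMSO vehicle.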

[6] = read-out: Alkaline Phosphatase, Placental (ALPP) gene, ALPP (gene 250); test: LTEA_HepaRG_ALPP: Life Technologies and Expression Analysis (LTEA) Assay for Alkaline Phosphatase, Placental (ALPP) gene using HepaRG (AID 2283468)
Outline: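 Differentiated human HepaRG cells were plated and cultured 48 h, then exposed in duplicate for 48 h in serum-free induction medium to eight half-log concentrations from 100 uM in 0.5% DMSO. ALPP mRNA was measured by TaqMan qRT-PCR, normalized to ACTB, GAPDH, POLR2A.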

[7] = read-out: Bcl-2 (BAD) gene, BAD (gene 572); test: LTEA_HepaRG_BAD: Life Technologies and Expression Analysis (LTEA) Assay for Bcl-2 (BAD) gene using HepaRG (AID 2283469)
Outline: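 Activity values reflect up- or down-regulation of BAD mRNA in human HepaRG hepatic cells treated 48 h in serum-free medium, with eight-point half-log dosing capped at 100 uM and 0.5% DMSO vehicle.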

[8] = read-out: Bcl-2 (BAX) gene, BAX (gene 581); test: LTEA_HepaRG_BAX: Life Technologies and Expression Analysis (LTEA) Assay for Bcl-2 (BAX) gene using HepaRG (AID 2283470)
Outline: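 qRT-PCR read-out of BAX mRNA, normalized to three housekeeping genes, after 48 h chemical exposure of human HepaRG cells in serum-free induction medium; eight-point half-log series, top 100 uM, 0.5% DMSO vehicle; bidirectional fit versus DMSO.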

[9] = read-out: adenosine kinase (ADK) gene, ADK (gene 132); test: LTEA_HepaRG_ADK: Life Technologies and Expression Analysis (LTEA) Assay for adenosine kinase (ADK) gene using HepaRG (AID 2283471)
Outline: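 Differentiated HepaRG cells dosed 48 h in serum-free induction medium, 0.5% DMSO vehicle, eight half-log concentrations from 100 uM, in duplicate. ADK mRNA by TaqMan qRT-PCR normalised to ACTB, GAPDH, POLR2A; bidirectional fit versus DMSO.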

[10] = read-out: Alpha-fetoprotein (AFP) gene, AFP (gene 174); test: LTEA_HepaRG_AFP: Life Technologies and Expression Analysis (LTEA) Assay for Alpha-fetoprotein (AFP) gene using HepaRG (AID 2283472)
Outline: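 qRT-PCR (Fluidigm TaqMan) readout of AFP transcript, normalized to three housekeeping genes, fitted bidirectionally against 0.5% DMSO baseline. HepaRG cells received chemicals for 48 h in serum-free induction medium, top concentration 100 uM, half-log steps.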

BCL2L11 (gene 10018) = test: LTEA_HepaRG_BCL2L11: Life Technologies and Expression Analysis (LTEA) Assay for Bcl-2 (BCL2L11) gene using HepaRG (AID 2283473)
Outline: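 Differentiated human HepaRG cells in serum-free induction medium were exposed in duplicate for 48 h to eight concentrations (top 100 uM, half-log steps, 0.5% DMSO). BCL2L11 mRNA was quantified by TaqMan qRT-PCR, normalized to ACTB/GAPDH/POLR2A, bidirectional fit versus DMSO.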

[11] = read-out: Apolipoprotein A-V (APOA5) gene, APOA5 (gene 116519); test: LTEA_HepaRG_APOA5: Life Technologies and Expression Analysis (LTEA) Assay for Apolipoprotein A-V (APOA5) gene using HepaRG (AID 2283474)
Outline: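 Differentiated human HepaRG cells were exposed in duplicate for 48 h to eight half-log concentrations from 100 uM in 0.5% DMSO. APOA5 mRNA was quantified by TaqMan qRT-PCR, normalized to ACTB, GAPDH and POLR2A, and fitted bidirectionally against DMSO.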

[12] = read-out: Bcl-2 (BID) gene, BID (gene 637); test: LTEA_HepaRG_BID: Life Technologies and Expression Analysis (LTEA) Assay for Bcl-2 (BID) gene using HepaRG (AID 2283476)
Outline: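 HepaRG, 48 h exposure, 8-pt half-log series, top 100 uM, 0.5% DMSO vehicle, duplicates. Readout: BID mRNA by TaqMan qRT-PCR; housekeeping-normalized; bidirectional curve fit vs DMSO baseline.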

Caspase-3 (Homo sapiens) = Caspase-3 (Homo sapiens) (UniProt P42574); test: LTEA_HepaRG_CASP3: Life Technologies and Expression Analysis (LTEA) Assay for cysteine-aspartic acid protease (CASP3) using HepaRG (AID 2283477)
Chain of Caspase-3 (Homo sapiens) (P42574 whole entry, looked up): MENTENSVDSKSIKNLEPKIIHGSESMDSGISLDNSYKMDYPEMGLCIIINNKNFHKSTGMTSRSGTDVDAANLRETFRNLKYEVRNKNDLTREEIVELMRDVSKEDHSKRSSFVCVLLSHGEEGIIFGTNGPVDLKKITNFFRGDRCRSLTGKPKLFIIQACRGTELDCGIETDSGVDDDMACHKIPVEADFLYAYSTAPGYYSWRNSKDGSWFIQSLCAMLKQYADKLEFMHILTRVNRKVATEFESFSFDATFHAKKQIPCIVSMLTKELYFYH
Outline: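 Differentiated human HepaRG cells in serum-free induction medium were exposed 48 h to 8-point half-log concentrations from 100 uM (0.5% DMSO vehicle). CASP3 mRNA was measured by qRT-PCR, normalised to ACTB, GAPDH and POLR2A, with bidirectional fitting against DMSO.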

[13] = read-out: Cytochrome P450 (CYP24A1), CYP24A1 (gene 1591); test: LTEA_HepaRG_CYP24A1: Life Technologies and Expression Analysis (LTEA) Assay for Cytochrome P450 (CYP24A1) using HepaRG (AID 2283478)
Outline: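 Differentiated HepaRG cells, pre-cultured 48 h, were exposed in duplicate for 48 h in serum-free induction medium to 8 half-log concentrations (top 100 uM, 0.5% DMSO). CYP24A1 mRNA was quantified by TaqMan qRT-PCR, normalized to ACTB/GAPDH/POLR2A, fitted bidirectionally versus DMSO.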

[14] = read-out: Cytochrome P450 (CYP1A2), CYP1A2 (gene 1544); test: LTEA_HepaRG_CYP1A2: Life Technologies and Expression Analysis (LTEA) Assay for Cytochrome P450 (CYP1A2) using HepaRG (AID 2283479)
Outline: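 Differentiated human HepaRG cells in serum-free induction medium were exposed in duplicate for 48 h to 8-point half-log concentrations up to 100 uM in 0.5% DMSO. CYP1A2 mRNA measured by qRT-PCR, normalized to ACTB, GAPDH, POLR2A; bidirectional fit vs DMSO.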

[15] = read-out: cysteine-aspartic acid protease (CASP8), CASP8 (gene 841); test: LTEA_HepaRG_CASP8: Life Technologies and Expression Analysis (LTEA) Assay for cysteine-aspartic acid protease (CASP8) using HepaRG (AID 2283480)
Outline: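 Concentration-response in duplicate up to 100 uM (half-log steps, 0.5% DMSO) on differentiated HepaRG cultures for 48 h. Expression change of CASP8 mRNA is determined by TaqMan qRT-PCR with housekeeping-gene normalization.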

[16] = read-out: Cytochrome P450 (CYP2B6), CYP2B6 (gene 1555); test: LTEA_HepaRG_CYP2B6: Life Technologies and Expression Analysis (LTEA) Assay for Cytochrome P450 (CYP2B6) using HepaRG (AID 2283481)
Outline: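 Differentiated HepaRG cells, serum-free induction medium, exposed 48 h in duplicate to 8-point half-log concentrations from 100 uM in 0.5% DMSO. CYP2B6 mRNA by qRT-PCR, normalized to ACTB, GAPDH, POLR2A; bidirectional fit versus DMSO.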

[17] = read-out: Apoptosis regulator Bcl-2 (Homo sapiens) (UniProt P10415); test: LTEA_HepaRG_BCL2: Life Technologies and Expression Analysis (LTEA) Assay for Bcl-2 gene using HepaRG (AID 2283475)
Outline: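 qRT-PCR read-out (Fluidigm TaqMan) of BCL2 transcript, normalised to three housekeeping genes, after 48 h chemical exposure of HepaRG cells; 8-point half-log series, top 100 uM, 0.5% DMSO vehicle. Gain or loss of signal fitted relative to DMSO baseline.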

Measured: AC50

Chain of Broad substrate specificity ATP-binding cassette transporter ABCG2 (Homo sapiens) (Q9UNQ0 whole entry, looked up): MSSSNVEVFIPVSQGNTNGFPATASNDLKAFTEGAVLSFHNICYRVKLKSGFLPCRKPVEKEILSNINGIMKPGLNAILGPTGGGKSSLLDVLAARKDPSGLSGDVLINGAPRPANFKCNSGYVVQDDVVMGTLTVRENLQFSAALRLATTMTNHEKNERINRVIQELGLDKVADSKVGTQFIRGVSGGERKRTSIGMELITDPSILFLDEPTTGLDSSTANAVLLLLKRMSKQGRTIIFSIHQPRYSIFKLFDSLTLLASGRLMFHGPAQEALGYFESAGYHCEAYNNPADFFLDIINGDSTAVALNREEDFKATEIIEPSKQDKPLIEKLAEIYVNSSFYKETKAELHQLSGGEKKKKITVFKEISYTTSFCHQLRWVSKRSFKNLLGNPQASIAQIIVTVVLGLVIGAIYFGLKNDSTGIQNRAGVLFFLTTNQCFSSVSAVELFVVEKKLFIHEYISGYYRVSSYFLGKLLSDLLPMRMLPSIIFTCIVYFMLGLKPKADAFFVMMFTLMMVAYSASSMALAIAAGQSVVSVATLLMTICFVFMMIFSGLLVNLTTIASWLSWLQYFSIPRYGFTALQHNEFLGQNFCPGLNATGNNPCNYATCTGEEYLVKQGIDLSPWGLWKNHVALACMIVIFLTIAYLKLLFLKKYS
Chain of Apoptosis regulator Bcl-2 (Homo sapiens) (P10415 whole entry, looked up): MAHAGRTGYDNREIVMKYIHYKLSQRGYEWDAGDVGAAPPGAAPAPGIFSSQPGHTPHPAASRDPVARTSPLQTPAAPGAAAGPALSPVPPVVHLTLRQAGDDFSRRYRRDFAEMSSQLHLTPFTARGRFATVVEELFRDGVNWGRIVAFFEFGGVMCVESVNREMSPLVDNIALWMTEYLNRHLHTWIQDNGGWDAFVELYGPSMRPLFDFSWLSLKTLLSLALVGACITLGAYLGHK

CC(C)[C@H](C(=O)O[C@H](C#N)c1cccc(Oc2ccccc2)c1)c1ccc(Cl)cc1
active: [2] 50 µM | [3] 37 µM | [10] 24.7 µM | [14] 37.3 µM | [16] 20.8 µM
not listed: [17]
inactive: all other assays above

COP(=O)(OC)C(O)C(Cl)(Cl)Cl (centres undefined)
active: [6] 0.0572 µM | [12] 0.155 µM
not listed: [13] | [14] | [16]
inactive: all other assays above
